In the supplement of paper PMC9023506:
Where a name gives a salt, the structure may show the parent alone.

What follows are compounds tested on Danio rerio larvae (5 dpf) (assay: habituation to 1-s acoustic pulses, difference vs DMSO (percentage points (treated minus DMSO)); higher = more of the behaviour than the DMSO vehicle control). Conditions: 10 µM; exposure time: 3 h pre-incubation + 3 h imaging.
Outline: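 Five-days-post-fertilisation wild-type zebrafish larvae were held in 96-well ProxiPlates and exposed to each library drug at a final 10 µM, diluted 1000× from DMSO stocks into egg water, with 48 larvae per drug. Exposure lasted 3 h before and 3 h during imaging at 28.5 °C, with images taken every 6 s across a 3-h program of rest, moving coloured lines and acoustic pulses. An ImageJ macro scored movement and upper-half location, and each behaviour score is the treated-group mean minus the vehicle-group mean, expressed in percentage points.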

SMILES	habituation to 1-s acoustic pulses
O=C1CCc2ccc(OCCCCN3CCN(c4cccc(Cl)c4Cl)CC3)cc2N1 [Aripiprazole]	-5.72
CCCCC(=O)N(Cc1ccc(-c2ccccc2-c2nnn[nH]2)cc1)[C@H](C(=O)O)C(C)C [Valsartan]	2.82
Nc1nc(F)nc2c1ncn2[C@@H]1O[C@H](CO)[C@@H](O)[C@@H]1O [Fludarabine]	-1.56
CCOc1nc2cccc(C(=O)O)c2n1Cc1ccc(-c2ccccc2-c2noc(=O)[nH]2)cc1 [Azilsartan]	6.99
CCCCc1nc(Cl)c(CO)n1Cc1ccc(-c2ccccc2-c2nnn[nH]2)cc1 [Losartan potassium]	0.91
Nc1ccn([C@@H]2O[C@H](CO)[C@@H](O)C2(F)F)c(=O)n1 [Gemcitabine hydrochloride]	-2.82
CC(C)OC(=O)C(C)(C)Oc1ccc(C(=O)c2ccc(Cl)cc2)cc1 [Fenofibrate]	-5.04
